The supplement of paper PMC6609913
Where a name gives a salt, the structure may show the parent alone. ± gives the standard deviation of the averaged measurements. In all, about 1,300 compounds were measured (“normalised cell viability”: median about 1, lowest 2% from about 0.14 on). The sample holds the lowest values, similar compounds and a random draw of the others, so the mix is not that of the screen.

Test system: V-C8 (BRCA2-deficient hamster cells)
Assay: normalised cell viability (fraction of plate median); higher = more viable cells (less toxic)
Conditions: 5 µM
Summary of the method: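 Hamster V-C8 cells with and without restored BRCA2 were exposed in 96-well plates to library drugs at 5 μM for 3 days (screen 1) or 6 days (screen 2). Cell viability was scored by resazurin assay, then median-plate normalised, averaging triplicate wells.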

| Compound | normalised cell viability (treatment time: 3 days) | normalised cell viability (treatment time: 6 days) |
| --- | --- | --- |
| C=C[C@H]1CN2CC[C@H]1C[C@@H]2[C@@H](O)c1ccnc2ccc(OC)cc12 [Quinidine hydrochloride monohydrate] | 0.997 ± 0.0082 | 0.876 ± 0.16 |
| COc1c(O[C@@H]2O[C@H](CO)[C@@H](O)[C@H](O)[C@H]2O)cc2c(c1OC)-c1ccc(SC)c(=O)cc1[C@@H](NC(C)=O)CC2 [Thiocolchicoside] | 1.22 ± 0.36 | 0.97 ± 0.017 |
| CC(C)c1ccc2oc3nc(N)c(C(=O)O)cc3c(=O)c2c1 [Amlexanox] | 0.933 ± 0.034 | 1.03 ± 0.089 |
| COc1ccc(CN2CCN(C(c3ccc(F)cc3)c3ccc(F)cc3)CC2)c(OC)c1OC [Lomerizine hydrochloride] | 0.881 ± 0.042 | 0.799 ± 0.035 |
| Nc1ccc(S(=O)(=O)Nc2ccnn2-c2ccccc2)cc1 [Sulfaphenazole] | 1.01 ± 0.011 | 1.03 ± 0.031 |
| N=C(N)NC(=N)NCCc1ccccc1 [Phenformin hydrochloride] | 0.955 ± 0.035 | 0.96 ± 0.052 |
| O=C(O)[C@H]1/C(=C/CO)O[C@@H]2CC(=O)N21 [Potassium clavulanate] | 1 ± 0.03 | 0.984 ± 0.039 |
| CC(C)(C)NC[C@H](O)COc1nsnc1N1CCOCC1 [Timolol maleate salt] | 1.01 ± 0.022 | 1.07 ± 0.065 |
| Nc1c2c(nc3ccccc13)CCCC2 [Tacrine hydrochloride] | 0.984 ± 0.031 | 1.1 ± 0.049 |
| Cc1nccn1CC1CCc2c(c3ccccc3n2C)C1=O (stereo unspecified) [Ondansetron Hydrochloride] | 1.07 ± 0.04 | 1.1 ± 0.082 |
| N#CC(c1ccc(Cl)cc1)c1c(Cl)cc(-n2ncc(=O)[nH]c2=O)cc1Cl (stereo unspecified) [Diclazuril] | 0.905 ± 0.068 | 0.875 ± 0.068 |
| O=C1NCCN1CCN1CCC(c2cn(-c3ccc(F)cc3)c3ccc(Cl)cc23)CC1 [Sertindole] | 0.385 ± 0.019 | 0.591 ± 0.069 |
| CC(C)Cn1cnc2c(N)nc3ccccc3c21 [Imiquimod] | 1.11 ± 0.044 | 1.02 ± 0.064 |
| c1ccc(CNc2ncnc3nc[nH]c23)cc1 [Aminopurine, 6-benzyl] | 0.947 ± 0.1 | 0.94 ± 0.075 |
| Clc1ccc(CSC(Cn2ccnc2)c2ccc(Cl)cc2Cl)cc1 (stereo unspecified) [Sulconazole nitrate] | 0.983 ± 0.067 | 0.829 ± 0.043 |
| Cc1c(C)c2c(c(C)c1O)CCC(C)(COc1ccc(CC3SC(=O)NC3=O)cc1)O2 (stereo unspecified) [Troglitazone] | 0.68 ± 0.04 | 0.588 ± 0.04 |
| CN(CCCCCCCCCCN(C)C(=O)Oc1cccc([N+](C)(C)C)c1)C(=O)Oc1cccc([N+](C)(C)C)c1 [Demecarium bromide] | 0.828 ± 0.022 | 0.812 ± 0.013 |
| CC(C)NC(=N)NC(=N)Nc1ccc(Cl)cc1 [Proguanil hydrochloride] | 0.196 ± 0.012 | 0.189 ± 0.014 |
